Screening data deposited in PubChem by National Center for Advancing Translational Sciences (NCATS).
The list is not random: actives were taken first. Their share in the collection is about 7.2%.
HCV inhibitor: HCV inhibition | Potency, µM (titrated, usually from 41.8 µM), usual class: inhibitors | AID 651820 | Huh7.5.1 HCVcc-Cre infection, luciferase reporter, 44 h | 3.4% of 340,000 active
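Seed cells (1,000/well) for 4 h; treat with compound and infect with HCVcc-Cre, moi about 0.5. Incubate 44 h, then detect luciferase activity.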
Sm TGR inh: blocks Schistosoma mansoni thioredoxin glutathione reductase. purified TGR, DTNB reduction, TNB absorbance 405 nm. Potency, µM (series often up to 114 µM), most hits filed as inhibitors. 3% of 360,000 active. Q962Y6; also: nearly all actives have a fitted effect of over 60% in size
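First, TGR (20 nM dispensed) and NADPH were mixed with compound. Second, a 15 min room-temperature incubation followed. Third, further NADPH and then DTNB were added to start the reaction. Finally, TNB absorbance was monitored kinetically.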
RE007 growth inh: less growth of the S. pombe RE007 Vpr strain | S. pombe RE007 Vpr strain, BacTiter-Glo ATP luminescence, 24 h | Potency, µM (titrated, usually from 92.2 µM), actives largely listed as inhibitors | 0.21% of 360,000 active | AID 651644; active = well fitted falling curve with a large enough effect; inconclusive = small, poorly fitted or top-dose-only effect; inactive = no such curve, though single readings can be large or run the other way; also: nearly all actives have a fitted effect of over 50% in size
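Fission yeast RE007 carrying one integrated HIV-1 vpr copy, seeded at OD 0.01 in PMG+AL medium with 23 nL pinned compound. Grown 24 h at 30 degrees; viability read by BacTiter-Glo luminescence after 5 min.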
LASV entry inh: blocks Lassa virus binding to or entry into cells. Lassa virus pseudotype entry inhibition, cell reporter. AID 540256. 1.2% of 300,000 active. Potency, µM (series often up to 37.9 µM), hits mostly inhibitors; calls by dose curve; tested in HEK293 cells; also: nearly all actives have a fitted effect of over 50% in size
FMDV antiviral: blocks foot and mouth disease virus; 1.2% of 410,000 active; Potency, µM (top dose mostly 57.9 µM), most hits filed as inhibitors; FMDV antiviral cell-based qHTS; calls by dose curve; tested in HEK293T cells; also: read-out not given here; nearly all actives have a fitted effect of over 45% in size
Marburg entry inh: Marburg virus entry inhibition; Potency, µM (highest dose often 37.8 µM), actives largely listed as inhibitors; 1.8% of 300,000 active; Marburg virus pseudotyped entry inhibition, cell reporter; calls by dose curve; tested in HEK293 cells
A number is an active result; ! = a repeat was not active. Unless noted, calls follow the shape of the dose curve; as a rule, active = well fitted curve in the direction sought with a large enough effect; inconclusive = small, poorly fitted or top-dose-only effect, or another doubt; inactive = no such curve, though single readings can be large; an effect the other way counts as inactive or inconclusive.

What do the screens show for `COc1cc(=O)n2c(c1C(=O)N(C)Cc1nonc1C)CCN(C(=O)c1cc(C)cc(C)c1)CC2`?
FMDV antiviral: inactive

Results for Cc1nc2cnc(N3CCN(C)CC3)nc2n(-c2ccccc2)c1=O ?
FMDV antiviral: inactive

What do the screens show for `CCC(C)(C)C1CCC2(CC1)NC(=O)N(CC(=O)N(C)Cc1ccc3c(c1)OCCO3)C2=O` (configuration not stated)?
HCV inhibitor: 13µM; Sm TGR inh: inactive; RE007 growth inh: inactive; FMDV antiviral: inconclusive

How did CCCSc1nsc(SCCC)c1C#N do in these assays?
HCV inhibitor: inactive; Sm TGR inh: inactive; RE007 growth inh: inactive; LASV entry inh: inactive; FMDV antiviral: inactive; Marburg entry inh: inconclusive

Results for CCOC(=O)Cn1c(S(=O)(=O)Cc2ccc(F)cc2)nc(-c2ccccc2)c1-c1ccccc1 ?
HCV inhibitor: inconclusive; Sm TGR inh: inactive; RE007 growth inh: inactive; LASV entry inh: 2.6µM; FMDV antiviral: inactive; Marburg entry inh: 4.1µM

What do the screens show for `CC(C)=C1C2CCC1C(C(=O)Nc1sc(C)c(-c3ccc(C(C)C)cc3)c1C(N)=O)C2C(=O)O` (configuration not stated)?
HCV inhibitor: inconclusive; Sm TGR inh: inactive; LASV entry inh: inconclusive; FMDV antiviral: inactive; Marburg entry inh: 21µM

What do the screens show for `COc1ccc(CNC(=O)CSCc2nc(-c3ccccc3C)oc2C)cc1`?
Sm TGR inh: inactive; LASV entry inh: inactive; FMDV antiviral: inactive; Marburg entry inh: inactive

Results for CCOC(=O)N1CCC(N(C(=O)Nc2ccc(Cl)c(Cl)c2)C(C)CC)CC1 (configuration not stated) ?
HCV inhibitor: 10µM!; Sm TGR inh: inactive; RE007 growth inh: inactive; LASV entry inh: inconclusive; Marburg entry inh: inconclusive

How did O=[N+]([O-])/C(=C\Nc1ccc(F)cc1F)S(=O)(=O)c1ccccc1 do in these assays?
HCV inhibitor: inactive; Sm TGR inh: 10µM; RE007 growth inh: inactive; FMDV antiviral: inactive

How did CCOC(=O)c1ccc(NC(=O)CCc2nc(-c3ccccc3Cl)no2)cc1 do in these assays?
HCV inhibitor: 11.2µM; Sm TGR inh: inactive; RE007 growth inh: inactive; LASV entry inh: inconclusive; FMDV antiviral: inactive; Marburg entry inh: inconclusive

What do the screens show for `COc1ccc(C(=O)NCCc2csc(-c3ccc(Cl)cc3)n2)c(OC)c1`?
Sm TGR inh: inactive; LASV entry inh: inactive; FMDV antiviral: inconclusive

How did CC1(C)CC(=O)C2=C(C1)OC(N)=C(C#N)C21CCC2(CC1)OCCO2 do in these assays?
HCV inhibitor: inconclusive; Sm TGR inh: 22µM; RE007 growth inh: inactive; LASV entry inh: inactive; Marburg entry inh: inactive

How did O=C(CNC(=O)c1cccc(Br)c1)N/N=C/c1cn[nH]c1-c1ccccc1 do in these assays?
HCV inhibitor: inactive; Sm TGR inh: inactive; RE007 growth inh: inactive; LASV entry inh: inconclusive; FMDV antiviral: inactive; Marburg entry inh: inconclusive

Results for COC(=O)C1=C(C(=O)OC)[C@@H]2N(C)c3ccccc3[C@@]23CCC(=O)N(Cc2ccc(OC)cc2)C3=N1 ?
Marburg entry inh: inactive

What do the screens show for `CCn1c(/C=C/c2c[nH]c3ccccc23)nc2ccccc2c1=O`?
HCV inhibitor: inactive; Sm TGR inh: inactive; RE007 growth inh: inactive; FMDV antiviral: inactive; Marburg entry inh: inactive

Results for O=C(c1ccccc1-n1cccn1)N1CCOc2c(cc(-c3ncc(C(F)(F)F)cc3Cl)cc2OCC2CCCO2)C1 (configuration not stated) ?
FMDV antiviral: inactive

Results for C[C@]12CCC3C(CCC4=CC(O)CC[C@@]43/C=N/O)C1(O)CCC2C1=CC(=O)OC1 (some centres not stated) ?
HCV inhibitor: 2.2µM; Sm TGR inh: inactive; RE007 growth inh: inactive; LASV entry inh: inconclusive; FMDV antiviral: inactive; Marburg entry inh: inconclusive

How did O=C1C=CC(=Nc2ccc3c(c2)Cc2cc(F)ccc2-3)O1 do in these assays?
HCV inhibitor: inactive; RE007 growth inh: 3.2µM; LASV entry inh: inconclusive; FMDV antiviral: inactive; Marburg entry inh: inactive
